Results published in article PMC7862700, “An all-to-all approach to the identification of sequence-specific readers for epigenetic DNA modifications on cytosine”.

How the values were obtained:
Assay in all cases: DAPPL (digital affinity profiling via proximity ligation, sequencing); 10 mM Tris-HCl pH 7.5, 50 mM NaCl, 1 mM DTT, 4% glycerol, room temperature, 30 min; GST-TFs on glutathione beads, 16-mer random dsDNA library, 0.1% formaldehyde crosslink after washing; high values mean tight binding
FLI1 = molecular target: T1, FLI1 (Homo sapiens, UniProt Q01543 1-452); conditions: protein: recombinant; tags: N-terminal GST; dsDNA, one strand shown
T1 sequence: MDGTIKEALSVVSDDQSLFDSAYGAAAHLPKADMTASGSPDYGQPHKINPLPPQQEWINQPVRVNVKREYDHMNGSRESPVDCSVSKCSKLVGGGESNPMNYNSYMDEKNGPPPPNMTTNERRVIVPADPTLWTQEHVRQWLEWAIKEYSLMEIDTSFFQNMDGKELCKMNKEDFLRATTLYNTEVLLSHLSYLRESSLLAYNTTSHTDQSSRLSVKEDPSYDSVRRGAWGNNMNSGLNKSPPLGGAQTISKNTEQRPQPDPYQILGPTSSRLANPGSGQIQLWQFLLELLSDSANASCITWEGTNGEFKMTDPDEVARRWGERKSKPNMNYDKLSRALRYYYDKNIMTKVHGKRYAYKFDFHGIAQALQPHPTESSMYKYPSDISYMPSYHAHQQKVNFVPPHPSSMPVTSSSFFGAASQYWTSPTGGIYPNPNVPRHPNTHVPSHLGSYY
Method in brief: (§1)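 A tag-only sample was pooled with DNA-barcoded human transcription factors that had been expressed in yeast as GST fusions and captured on glutathione beads. The pools were incubated for 30 min at room temperature with 200 nmole of a random double-stranded 16-mer DNA library in Tris/NaCl/DTT/glycerol buffer, then washed, crosslinked with 0.1% formaldehyde, proximity-ligated (BsaI/T4 ligase, 1 h, 37 °C), PCR-amplified and sequenced on an Illumina NextSeq500. Binding signal is each hexamer's read frequency for a factor divided by its frequency for the tag-only sample.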

ELK1 = molecular target: T2, ELK1 (Homo sapiens, UniProt P19419 1-428); conditions: protein: recombinant; tags: N-terminal GST; dsDNA, one strand shown
T2 sequence: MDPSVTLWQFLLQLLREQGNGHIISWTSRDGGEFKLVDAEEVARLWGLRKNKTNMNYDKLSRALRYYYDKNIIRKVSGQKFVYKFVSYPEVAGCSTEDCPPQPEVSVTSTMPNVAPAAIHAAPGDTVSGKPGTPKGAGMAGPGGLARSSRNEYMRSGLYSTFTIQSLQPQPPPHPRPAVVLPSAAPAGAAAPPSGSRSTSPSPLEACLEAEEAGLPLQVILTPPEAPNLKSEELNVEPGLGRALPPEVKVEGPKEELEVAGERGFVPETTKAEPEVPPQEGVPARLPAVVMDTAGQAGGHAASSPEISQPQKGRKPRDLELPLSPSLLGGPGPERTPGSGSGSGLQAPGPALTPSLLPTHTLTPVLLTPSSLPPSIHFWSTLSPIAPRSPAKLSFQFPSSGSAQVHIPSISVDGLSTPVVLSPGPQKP
Method in brief: as §1

GABPA = molecular target: T3, GABPA (Homo sapiens, UniProt Q06546 1-454); conditions: protein: recombinant; tags: N-terminal GST; dsDNA, one strand shown
T3 sequence: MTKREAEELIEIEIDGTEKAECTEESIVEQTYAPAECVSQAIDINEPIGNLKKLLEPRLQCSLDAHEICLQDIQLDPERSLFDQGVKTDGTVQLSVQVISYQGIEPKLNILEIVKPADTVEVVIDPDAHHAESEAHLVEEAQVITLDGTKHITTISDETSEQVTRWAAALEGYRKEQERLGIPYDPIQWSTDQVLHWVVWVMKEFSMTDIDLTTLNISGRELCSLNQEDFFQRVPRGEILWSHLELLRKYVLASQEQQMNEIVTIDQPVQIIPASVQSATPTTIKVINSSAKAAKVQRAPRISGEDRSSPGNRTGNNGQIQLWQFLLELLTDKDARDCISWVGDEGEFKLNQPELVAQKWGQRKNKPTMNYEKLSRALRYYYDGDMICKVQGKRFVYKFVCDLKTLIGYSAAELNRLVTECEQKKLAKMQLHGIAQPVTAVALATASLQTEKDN
Method in brief: as §1

ERG = molecular target: T4, ERG (Homo sapiens, UniProt P11308 1-479); conditions: protein: recombinant; tags: N-terminal GST; dsDNA, one strand shown
T4 sequence: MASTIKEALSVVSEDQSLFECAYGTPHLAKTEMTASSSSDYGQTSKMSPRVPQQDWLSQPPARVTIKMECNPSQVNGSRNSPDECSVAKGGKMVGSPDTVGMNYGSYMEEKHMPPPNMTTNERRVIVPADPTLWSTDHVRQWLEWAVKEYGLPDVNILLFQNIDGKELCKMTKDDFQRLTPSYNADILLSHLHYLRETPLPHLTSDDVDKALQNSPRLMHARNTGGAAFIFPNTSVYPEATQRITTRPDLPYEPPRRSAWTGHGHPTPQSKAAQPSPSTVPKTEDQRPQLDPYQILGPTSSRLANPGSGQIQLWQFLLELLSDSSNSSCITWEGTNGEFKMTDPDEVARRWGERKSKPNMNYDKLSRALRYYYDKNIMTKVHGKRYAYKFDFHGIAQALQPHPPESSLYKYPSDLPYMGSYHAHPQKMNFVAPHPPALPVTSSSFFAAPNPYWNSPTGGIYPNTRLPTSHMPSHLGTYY
Method in brief: as §1

ELF1 = ELF1 (Homo sapiens, UniProt P32519 1-619); conditions: protein: recombinant; tags: N-terminal GST; dsDNA, one strand shown
Method in brief: as §1

EHF = molecular target: T5, EHF (Homo sapiens, UniProt Q9NZC4 1-300); conditions: protein: recombinant; tags: N-terminal GST; dsDNA, one strand shown
T5 sequence: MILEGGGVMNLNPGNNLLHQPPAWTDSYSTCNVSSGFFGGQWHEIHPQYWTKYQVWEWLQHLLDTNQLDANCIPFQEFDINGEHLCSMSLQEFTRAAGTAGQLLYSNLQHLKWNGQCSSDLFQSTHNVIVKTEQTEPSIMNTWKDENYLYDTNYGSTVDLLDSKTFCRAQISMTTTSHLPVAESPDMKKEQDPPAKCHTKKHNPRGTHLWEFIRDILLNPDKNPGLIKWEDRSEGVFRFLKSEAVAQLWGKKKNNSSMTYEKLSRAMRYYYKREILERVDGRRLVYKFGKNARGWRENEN
Method in brief: as §1

SPI1 = SPI1 (Homo sapiens, UniProt P17947 1-270); conditions: protein: recombinant; tags: N-terminal GST; dsDNA, one strand shown
Method in brief: as §1

SPIB = SPIB (Homo sapiens, UniProt Q01892 1-262); conditions: protein: recombinant; tags: N-terminal GST; dsDNA, one strand shown
Method in brief: as §1

ELK3 = molecular target: T6, ELK3 (Homo sapiens, UniProt P41970 1-407); conditions: protein: recombinant; tags: N-terminal GST; dsDNA, one strand shown
T6 sequence: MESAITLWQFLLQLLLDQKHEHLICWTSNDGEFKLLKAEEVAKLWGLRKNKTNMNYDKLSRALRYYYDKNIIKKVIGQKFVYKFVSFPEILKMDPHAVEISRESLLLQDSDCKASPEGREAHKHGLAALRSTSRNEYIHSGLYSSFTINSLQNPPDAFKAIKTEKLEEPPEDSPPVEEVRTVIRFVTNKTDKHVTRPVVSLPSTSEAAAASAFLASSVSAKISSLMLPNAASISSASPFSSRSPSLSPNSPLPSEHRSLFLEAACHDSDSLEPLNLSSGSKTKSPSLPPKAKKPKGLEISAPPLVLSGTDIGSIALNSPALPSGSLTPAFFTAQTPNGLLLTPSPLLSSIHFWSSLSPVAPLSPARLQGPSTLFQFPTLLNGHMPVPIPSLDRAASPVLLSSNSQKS
Method in brief: as §1

FEV = molecular target: T7, FEV (Homo sapiens, UniProt Q99581 1-238); conditions: protein: recombinant; tags: N-terminal GST; dsDNA, one strand shown
T7 sequence: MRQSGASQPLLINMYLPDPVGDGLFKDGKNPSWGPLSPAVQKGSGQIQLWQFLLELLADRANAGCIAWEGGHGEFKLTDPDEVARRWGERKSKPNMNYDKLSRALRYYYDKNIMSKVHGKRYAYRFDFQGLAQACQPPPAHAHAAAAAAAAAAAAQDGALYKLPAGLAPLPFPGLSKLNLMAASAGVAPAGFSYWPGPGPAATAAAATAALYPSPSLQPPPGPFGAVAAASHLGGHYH
Method in brief: as §1

ETV5 = ETV5 (Homo sapiens, UniProt P41161 1-510); conditions: protein: recombinant; tags: N-terminal GST; dsDNA, one strand shown
Method in brief: as §1

HSF1 = HSF1 (Homo sapiens, UniProt Q00613 1-529); conditions: protein: recombinant; tags: N-terminal GST; chain copies: 3; dsDNA, one strand shown
Method in brief: as §1

SPIC = molecular target: T8, SPIC (Homo sapiens, UniProt Q8N5J4 1-248); conditions: protein: recombinant; tags: N-terminal GST; dsDNA, one strand shown
T8 sequence: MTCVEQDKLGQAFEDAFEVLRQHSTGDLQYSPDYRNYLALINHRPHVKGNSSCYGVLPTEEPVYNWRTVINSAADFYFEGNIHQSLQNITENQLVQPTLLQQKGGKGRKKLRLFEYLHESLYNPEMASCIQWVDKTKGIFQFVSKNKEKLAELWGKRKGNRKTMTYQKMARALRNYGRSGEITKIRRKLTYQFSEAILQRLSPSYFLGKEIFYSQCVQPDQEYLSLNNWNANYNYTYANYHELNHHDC
Method in brief: as §1

ELF4 = ELF4 (Homo sapiens, UniProt Q99607 1-663); conditions: protein: recombinant; tags: N-terminal GST; dsDNA, one strand shown
Method in brief: as §1

ETV2 = molecular target: T9, ETV2 (Homo sapiens, UniProt O00321 1-342); conditions: protein: recombinant; tags: N-terminal GST; dsDNA, one strand shown
T9 sequence: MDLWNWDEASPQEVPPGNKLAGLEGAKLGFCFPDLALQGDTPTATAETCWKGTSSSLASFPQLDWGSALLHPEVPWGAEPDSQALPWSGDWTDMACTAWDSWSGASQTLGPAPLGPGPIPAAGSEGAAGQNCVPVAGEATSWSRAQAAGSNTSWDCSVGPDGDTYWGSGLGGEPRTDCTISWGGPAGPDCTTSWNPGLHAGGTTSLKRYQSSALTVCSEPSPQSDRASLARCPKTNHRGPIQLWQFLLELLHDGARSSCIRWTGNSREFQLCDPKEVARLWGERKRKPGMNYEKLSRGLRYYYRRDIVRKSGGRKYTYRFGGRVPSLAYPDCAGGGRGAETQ
Method in brief: as §1

ELF3 = molecular target: T10, ELF3 (Homo sapiens, UniProt P78545 1-371); conditions: protein: recombinant; tags: N-terminal GST; dsDNA, one strand shown
T10 sequence: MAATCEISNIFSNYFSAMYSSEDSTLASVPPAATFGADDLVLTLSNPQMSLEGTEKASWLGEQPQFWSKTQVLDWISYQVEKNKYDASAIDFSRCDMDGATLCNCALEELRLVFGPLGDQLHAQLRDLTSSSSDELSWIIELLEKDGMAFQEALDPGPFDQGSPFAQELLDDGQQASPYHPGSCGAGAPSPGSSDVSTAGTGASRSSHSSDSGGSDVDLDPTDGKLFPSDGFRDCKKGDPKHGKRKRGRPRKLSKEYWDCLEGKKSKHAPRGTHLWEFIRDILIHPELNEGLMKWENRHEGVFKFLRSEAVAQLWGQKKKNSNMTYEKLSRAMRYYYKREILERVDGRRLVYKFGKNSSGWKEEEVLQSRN
Method in brief: as §1

CRX = CRX (Homo sapiens, UniProt O43186 1-299); conditions: protein: recombinant; tags: N-terminal GST; dsDNA, one strand shown
Method in brief: as §1

ETV1 = ETV1 (Homo sapiens, UniProt P50549 1-477); conditions: protein: recombinant; tags: N-terminal GST; dsDNA, one strand shown
Method in brief: as §1

ETV1, sequence (P50549 whole entry): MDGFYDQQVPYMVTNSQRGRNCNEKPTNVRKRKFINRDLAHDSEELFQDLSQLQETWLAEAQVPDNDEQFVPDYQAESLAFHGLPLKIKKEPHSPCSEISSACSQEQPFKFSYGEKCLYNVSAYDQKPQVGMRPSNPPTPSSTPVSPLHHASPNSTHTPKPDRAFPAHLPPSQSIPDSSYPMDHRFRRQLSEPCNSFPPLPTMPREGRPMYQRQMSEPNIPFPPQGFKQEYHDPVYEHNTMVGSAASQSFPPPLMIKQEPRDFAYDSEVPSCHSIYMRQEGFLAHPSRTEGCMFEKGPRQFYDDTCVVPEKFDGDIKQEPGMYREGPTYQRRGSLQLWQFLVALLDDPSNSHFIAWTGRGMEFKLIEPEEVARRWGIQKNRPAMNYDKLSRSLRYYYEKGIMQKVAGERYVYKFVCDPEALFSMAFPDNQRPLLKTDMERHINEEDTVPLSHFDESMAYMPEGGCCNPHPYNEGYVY
ETV5, sequence (P41161 whole entry): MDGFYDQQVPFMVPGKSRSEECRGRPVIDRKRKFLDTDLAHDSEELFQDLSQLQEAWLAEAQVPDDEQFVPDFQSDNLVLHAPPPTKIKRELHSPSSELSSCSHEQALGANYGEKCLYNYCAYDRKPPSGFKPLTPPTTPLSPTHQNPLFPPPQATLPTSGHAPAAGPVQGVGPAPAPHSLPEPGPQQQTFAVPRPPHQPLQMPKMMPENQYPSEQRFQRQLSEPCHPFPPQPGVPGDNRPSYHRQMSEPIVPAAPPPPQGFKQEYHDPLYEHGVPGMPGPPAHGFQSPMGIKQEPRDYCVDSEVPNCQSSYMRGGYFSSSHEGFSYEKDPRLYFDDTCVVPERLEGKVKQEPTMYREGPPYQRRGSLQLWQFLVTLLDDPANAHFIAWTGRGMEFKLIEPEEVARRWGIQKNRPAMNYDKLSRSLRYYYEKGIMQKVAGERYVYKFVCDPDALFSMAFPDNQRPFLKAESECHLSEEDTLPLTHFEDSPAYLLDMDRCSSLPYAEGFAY
CRX, sequence (O43186 whole entry): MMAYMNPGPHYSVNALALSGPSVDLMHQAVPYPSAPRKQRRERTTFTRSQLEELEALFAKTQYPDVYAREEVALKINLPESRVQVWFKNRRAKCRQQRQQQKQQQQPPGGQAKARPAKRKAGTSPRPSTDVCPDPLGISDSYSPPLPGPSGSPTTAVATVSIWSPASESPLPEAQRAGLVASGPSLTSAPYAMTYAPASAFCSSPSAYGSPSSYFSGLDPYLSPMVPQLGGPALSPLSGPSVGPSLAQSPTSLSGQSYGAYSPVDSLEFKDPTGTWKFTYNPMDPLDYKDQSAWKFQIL
HSF1, sequence (Q00613 whole entry): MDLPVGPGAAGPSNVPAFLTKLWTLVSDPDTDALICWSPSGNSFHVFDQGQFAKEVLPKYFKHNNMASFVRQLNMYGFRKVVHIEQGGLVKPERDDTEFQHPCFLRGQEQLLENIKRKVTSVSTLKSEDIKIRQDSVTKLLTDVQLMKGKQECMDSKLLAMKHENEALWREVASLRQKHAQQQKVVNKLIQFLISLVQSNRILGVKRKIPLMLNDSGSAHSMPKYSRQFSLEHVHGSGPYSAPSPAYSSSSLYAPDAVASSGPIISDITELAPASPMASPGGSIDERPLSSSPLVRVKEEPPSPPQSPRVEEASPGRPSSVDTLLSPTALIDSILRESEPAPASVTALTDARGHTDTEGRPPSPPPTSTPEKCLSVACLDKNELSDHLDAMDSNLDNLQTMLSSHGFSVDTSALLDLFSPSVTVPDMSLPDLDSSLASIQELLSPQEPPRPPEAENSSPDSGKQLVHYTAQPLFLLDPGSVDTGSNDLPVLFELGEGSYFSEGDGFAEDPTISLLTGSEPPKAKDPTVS
SPIB, sequence (Q01892 whole entry): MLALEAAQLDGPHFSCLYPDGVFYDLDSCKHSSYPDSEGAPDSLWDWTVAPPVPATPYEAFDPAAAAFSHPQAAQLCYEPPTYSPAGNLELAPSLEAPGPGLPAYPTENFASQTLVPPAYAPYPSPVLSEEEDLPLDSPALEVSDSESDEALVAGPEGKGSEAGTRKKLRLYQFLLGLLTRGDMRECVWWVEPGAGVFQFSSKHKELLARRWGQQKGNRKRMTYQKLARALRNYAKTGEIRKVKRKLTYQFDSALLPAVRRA
ELF1, sequence (P32519 whole entry): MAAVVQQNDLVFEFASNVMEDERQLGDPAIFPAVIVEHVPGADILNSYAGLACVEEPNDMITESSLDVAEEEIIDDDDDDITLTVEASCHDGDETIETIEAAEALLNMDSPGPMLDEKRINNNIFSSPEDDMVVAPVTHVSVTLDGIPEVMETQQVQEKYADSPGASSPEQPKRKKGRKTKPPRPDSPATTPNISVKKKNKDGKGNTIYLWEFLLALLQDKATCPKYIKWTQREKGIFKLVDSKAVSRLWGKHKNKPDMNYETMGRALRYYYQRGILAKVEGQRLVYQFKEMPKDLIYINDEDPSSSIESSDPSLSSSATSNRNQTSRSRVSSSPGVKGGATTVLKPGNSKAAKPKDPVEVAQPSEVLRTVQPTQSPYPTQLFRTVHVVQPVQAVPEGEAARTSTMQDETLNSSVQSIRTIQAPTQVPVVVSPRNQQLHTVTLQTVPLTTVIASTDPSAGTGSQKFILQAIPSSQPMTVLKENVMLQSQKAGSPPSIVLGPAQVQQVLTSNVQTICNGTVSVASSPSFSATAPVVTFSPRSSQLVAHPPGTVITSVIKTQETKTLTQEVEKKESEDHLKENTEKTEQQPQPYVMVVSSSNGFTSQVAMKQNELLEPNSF
ELF4, sequence (Q99607 whole entry): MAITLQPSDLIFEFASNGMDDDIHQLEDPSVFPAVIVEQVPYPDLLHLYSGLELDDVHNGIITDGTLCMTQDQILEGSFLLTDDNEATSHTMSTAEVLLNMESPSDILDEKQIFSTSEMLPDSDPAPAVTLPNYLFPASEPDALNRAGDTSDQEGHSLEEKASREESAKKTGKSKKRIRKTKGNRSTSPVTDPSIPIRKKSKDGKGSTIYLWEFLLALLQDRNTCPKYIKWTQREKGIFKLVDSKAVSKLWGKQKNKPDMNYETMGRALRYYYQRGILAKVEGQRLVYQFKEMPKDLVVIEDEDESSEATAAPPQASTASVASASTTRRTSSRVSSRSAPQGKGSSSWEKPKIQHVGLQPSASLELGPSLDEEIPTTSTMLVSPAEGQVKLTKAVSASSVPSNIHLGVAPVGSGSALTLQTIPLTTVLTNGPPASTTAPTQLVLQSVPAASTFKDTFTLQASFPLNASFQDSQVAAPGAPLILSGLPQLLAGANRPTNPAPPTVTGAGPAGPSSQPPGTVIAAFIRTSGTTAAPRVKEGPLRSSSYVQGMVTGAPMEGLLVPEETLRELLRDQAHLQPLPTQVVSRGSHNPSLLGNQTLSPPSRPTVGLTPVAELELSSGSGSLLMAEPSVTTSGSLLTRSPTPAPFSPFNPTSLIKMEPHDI

**Q.** How did the binding signal (FLI1) turn out when CAAATT was run?
**A.** Its binding signal is 1.15 fold enrichment (6-mer frequency, TF over GST control).

**Q.** What about the binding signal (ELK1) of the same sequence?
**A.** Its binding signal is 1.12 fold enrichment (6-mer frequency, TF over GST control).

**Q.** And the binding signal (GABPA)?
**A.** Its binding signal is 1.2 fold enrichment (6-mer frequency, TF over GST control).

**Q.** And the binding signal (ERG)?
**A.** Its binding signal is 1.16 fold enrichment (6-mer frequency, TF over GST control).

**Q.** And the binding signal (ELF1)?
**A.** The binding signal was 1.14 fold enrichment (6-mer frequency, TF over GST control).

**Q.** And the binding signal (EHF)?
**A.** Its binding signal is 1.11 fold enrichment (6-mer frequency, TF over GST control).

**Q.** What about the binding signal (SPI1) of the same sequence?
**A.** The binding signal was 1.15 fold enrichment (6-mer frequency, TF over GST control).

**Q.** What about the binding signal (SPIB) of the same sequence?
**A.** The binding signal was 1.08 fold enrichment (6-mer frequency, TF over GST control).

**Q.** What about the binding signal (ELK3) of the same sequence?
**A.** The binding signal was 1.14 fold enrichment (6-mer frequency, TF over GST control).

**Q.** And the binding signal (FEV)?
**A.** The binding signal was 1.14 fold enrichment (6-mer frequency, TF over GST control).

**Q.** And the binding signal (ETV5)?
**A.** The binding signal was 1.2 fold enrichment (6-mer frequency, TF over GST control).

**Q.** What about the binding signal (HSF1) of the same sequence?
**A.** The binding signal was 1.17 fold enrichment (6-mer frequency, TF over GST control).

**Q.** What about the binding signal (SPIC) of the same sequence?
**A.** Its binding signal is 1.16 fold enrichment (6-mer frequency, TF over GST control).

**Q.** What about the binding signal (ELF4) of the same sequence?
**A.** Its binding signal is 1.07 fold enrichment (6-mer frequency, TF over GST control).

**Q.** What about the binding signal (ETV2) of the same sequence?
**A.** The binding signal was 1.09 fold enrichment (6-mer frequency, TF over GST control).

**Q.** And the binding signal (ELF3)?
**A.** The binding signal was 1.17 fold enrichment (6-mer frequency, TF over GST control).

**Q.** And the binding signal (CRX)?
**A.** The binding signal was 1.12 fold enrichment (6-mer frequency, TF over GST control).

**Q.** What about the binding signal (ETV1) of the same sequence?
**A.** The binding signal was 1.18 fold enrichment (6-mer frequency, TF over GST control).
